Measured values from PubChem BioAssay (NCI).
This is part of a sample that, as a whole, favours compounds with a hit. Of some 79,000 tested, about 15% had one in any assay. Rule as the data show it: active = growth inhibition above about 70%; inactive = the rest.

Columns and labels:
[1] = NCI Yeast Anticancer Drug Screen. Data for the rad50 strain (AID 155);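 also: 0% = growth of vehicle-only cultures of the same strain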; settings: S. cerevisiae rad50 strain growth inhibition; at 50.0 µM; active compounds read high
Method in brief: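 Cells are treated with compound, grown, and their growth is then scored against vehicle-only cultures of the same repair-deficient yeast strain.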

[2] = NCI Yeast Anticancer Drug Screen. Data for the mec2-1 strain (AID 157); settings: S. cerevisiae mec2-1 strain, at 50.0 µM, active compounds read high
Method in brief: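 Vehicle-treated cultures served as reference for growth inhibition of compound-exposed mec2-1 yeast.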

[3] = NCI Yeast Anticancer Drug Screen. Data for the sgs1 mgt1 strain (AID 161);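 also: 0% = growth of cultures given vehicle only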; settings: S. cerevisiae sgs1 mgt1 strain, at 50.0 µM, active compounds read high
Method in brief: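 Read-out: growth inhibition vs vehicle controls. Cells: mutant yeast strain deficient in DNA damage repair.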

[4] = NCI Yeast Anticancer Drug Screen. Data for the cln2 rad14 strain (AID 165);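 also: 0% = growth equal to vehicle treated cultures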; settings: S. cerevisiae cln2 rad14 strain, at 50.0 µM, active compounds read high
Method in brief: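 Each compound was tested on cln2 rad14 yeast. Inhibition of growth was calculated against vehicle-exposed controls.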

[5] = NCI Yeast Anticancer Drug Screen. Data for the bub3 strain (AID 167); settings: S. cerevisiae bub3 mutant strain, at 50.0 µM, active compounds read high
Method in brief: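 Part of a panel of yeast mutants defective in DNA damage repair or cell cycle regulation. Each strain is grown with compound, and inhibition is calculated relative to solvent-treated cultures.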

[6] = NCI Yeast Anticancer Drug Screen. Data for the mlh1 rad18 strain (AID 175); settings: S. cerevisiae mlh1 rad18 strain growth inhibition; at 50.0 µM; active compounds read high
Method in brief: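 Vehicle-treated cultures served as the reference for growth inhibition in a yeast strain carrying DNA damage repair alterations exposed to each compound.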

Measured: growth inhibition

O=S(=O)(O)CCCCBr
inactive: [1] 3.6% | [2] -31.4% | [3] 16.8% | [4] -5% | [5] -3% | [6] 13.5%

CCOC(=O)C1S(=O)(=O)OCCOS1(=O)=O
inactive: [1] -19.2% | [2] -26.6% | [3] -7.45% | [4] 0.75% | [5] -14.8% | [6] -27.8%

COC(=O)c1ccccc1OC(=S)N(C)C
inactive: [1] -8.75% | [2] -11.4% | [3] -8.45% | [4] -29.1% | [5] 0.75% | [6] -17.4%

CC1=Nn2c(nnc2-c2ccc(Cl)cc2)NC(C)(C)C1
inactive: [1] 25.2% | [2] 5.55% | [3] 7.65% | [4] 7.95% | [5] 39.1% | [6] 26.3%

CC1(C)OC2(CC1C1(C)C=CC(=O)O1)CC1C(O)(CCC34CC13C(=O)OC4c1ccoc1)O2 (configuration not stated)
inactive: [1] 3.95% | [2] -17.3% | [3] 3.15% | [4] 6.2% | [5] -3.1% | [6] 10.2%

O=S(=O)(Nc1cccc(C2=NCCN2)c1)c1cccc2c(S(=O)(=O)Nc3cccc(C4=NCCN4)c3)cccc12
inactive: [1] -9.6% | [2] -25.9% | [3] -30.1% | [4] -19% | [5] -12.2% | [6] -22.1%

Nc1cccc(CC(NC(=O)c2ccccc2)C(=O)O)c1 (configuration not stated)
inactive: [1] -16.4% | [2] 2.1% | [3] 12.1% | [4] -4.3% | [5] 28.6% | [6] -22.7%

O=c1c2ccccc2nc(-c2ccccc2)n1/N=C/c1ccccc1O
inactive: [1] 1.15% | [2] 38.8% | [3] 34.6% | [4] -5.65% | [5] 32.9% | [6] 27.1%

NNC(=O)c1ccccc1F
inactive: [1] -19.6% | [2] -19.4% | [3] -16.3% | [4] -4.7% | [5] -10.2% | [6] -19.2%

O=C(O)C1(O)CC(O)C(O)C(O)C1 (configuration not stated)
inactive: [1] 5.25% | [2] -7.05% | [3] -0.25% | [4] -13.8% | [5] 8.55% | [6] -0.8%

O=C1C(=O)c2ccccc2C(O)=C1Br
inactive: [1] 27.9% | [2] 39.4% | [3] 49.4% | [4] -61% | [5] 28.4% | [6] 29.8%

COc1cccc(NC(=O)NCCN(C)c2ccccc2)c1
inactive: [1] -5.7% | [2] 38.5% | [3] 21.1% | [4] -17.2% | [5] 23.1% | [6] 27.2%

Cn1c(CBr)nc2c1C(=O)c1nc[nH]c(=O)c1C2=O
inactive: [1] 32% | [2] 0.55% | [3] 37.6% | [4] 11.8% | [5] 3.4% | [6] 31.6%

CCOC(=O)C(NC(=O)c1ccccc1)(N1CCN(c2cc3c(cc2F)c(=O)c(C(=O)O)cn3CC)CC1)C(F)(F)F (configuration not stated)
inactive: [1] -29.4% | [2] -34.4% | [3] -3.3% | [4] -18.4% | [5] -14.2% | [6] -20.8%

COc1cccc(C2c3cc4c(cc3OC(N3CCCCC3)C2C)OCO4)c1OC (configuration not stated)
inactive: [1] 33.1% | [2] 30.8% | [3] 46.4% | [4] 19.8% | [5] 63% | [6] 61.8%

CCC(CC)COC(=O)c1ccccc1C
inactive: [1] 7.45% | [2] -0.15% | [3] -0.85% | [4] -27.1% | [5] 15.4% | [6] 0.6%

CC(C)(C)OC(=O)c1cccc(Br)c1
inactive: [1] -8.1% | [2] -12.8% | [3] -4.55% | [4] 15.2% | [5] 12.8% | [6] 11.1%

CCc1c(C)c2cc(N)ccc2[nH]c1=O
inactive: [1] -8.05% | [2] 24.1% | [3] -3.7% | [4] -23.7% | [5] -9.9% | [6] 6.45%

CC(=O)C1C(=O)C(=O)N(c2ccc([N+](=O)[O-])cc2Cl)C1=O (configuration not stated)
inactive: [1] -45.9% | [2] -35.8% | [3] 2.95% | [4] 2.95% | [5] -3.55% | [6] -33.2%

Cc1cc2c(cc1C)-c1c(N)nc(N)nc1CC2
inactive: [1] 2.2% | [2] 9.95% | [3] -8.6% | [4] -29.2% | [5] -15% | [6] 12.7%

COc1ccc(CC(=O)c2c(OC)c3c(c4c2OC(C)(C)CC4)OC(C)(C)CC3)cc1OC
inactive: [1] 21.1% | [2] -14.8% | [3] 8.1% | [4] 16.5% | [5] 33.9% | [6] 34.4%

COc1cc(C(=O)Nc2ccc(N3CCCCC3)cc2)cc(OC)c1OC
inactive: [1] 25.1% | [2] 9.2% | [3] 38.4% | [4] -16.2% | [5] 14.6% | [6] 36.3%

CC1=CC(C)(C)NC(=S)N1c1ccccc1O
inactive: [1] -0.95% | [2] 25.6% | [3] 15.3% | [4] -16.4% | [5] 41.8% | [6] 41%

COc1ccc(C2=C(C#N)C(=C(C#N)C#N)NC(N)=C2C#N)cc1
inactive: [1] -11.1% | [2] -1.25% | [3] -21.8% | [4] -4.75% | [5] -19.4% | [6] -17.4%

COc1ccc2ccc3ccc(OC)nc3c2n1
inactive: [1] 40% | [2] 40.2% | [3] 36.1% | [4] -7.05% | [5] 30.2% | [6] 16.1%

COC(=O)[C@@]12OC[C@]34[C@H]([C@@H](O)[C@@H]1O)[C@@]1(C)CC(=O)C(O)=C(C)[C@@H]1C[C@H]3OC(=O)[C@H](OC(=O)/C=C(\C)C(C)CO)[C@@H]24 (some centres not stated)
inactive: [1] -0.7% | [2] -16.7% | [3] -13.3% | [4] -1.7% | [5] -18.9% | [6] -28.8%

Cc1ccc2nc(-c3ccc(Cl)cc3Cl)oc(=O)c2c1
inactive: [1] -9.35% | [2] 3.8% | [3] 20.4% | [4] -12.8% | [5] 20.6% | [6] -7.15%

ClCCCCSC1CCCCC1
inactive: [1] -5.7% | [2] -9.15% | [3] -5.4% | [4] -3.1% | [5] 0.6% | [6] -25.1%

Cc1cc(NC(=O)COCC(=O)O)no1
inactive: [1] -7.15% | [2] -24.9% | [3] 5.65% | [4] 9.45% | [5] 0.6% | [6] -9.15%

CC(C)C(NC(=O)C1CSC(C)(C)N1C=O)C(N)=O (configuration not stated)
inactive: [1] -5.2% | [2] -31.6% | [3] 12.3% | [4] -6.7% | [5] 36.7% | [6] -25.2%

O=COC(Cc1ccccc1)c1ccc2c(c1)OCO2 (configuration not stated)
inactive: [1] 32.2% | [2] -5.2% | [3] 1.6% | [4] -7.2% | [5] 30.6% | [6] -3.05%

CCC(C)(O)C#CC#CC(C)(O)CC (configuration not stated)
inactive: [1] 17.2% | [2] -22.2% | [3] 22.1% | [4] 16.6% | [5] -5.35% | [6] 22.1%

Nc1ncnc2c1c1c(=O)[nH]c(=O)[nH]c1n2C1OC(CO)C(O)C1O (configuration not stated)
inactive: [1] -1.95% | [2] 1.8% | [3] 7.35% | [4] 2.15% | [5] -7.55% | [6] -44.5%

Cc1ccc2nnc(C)n2c1
inactive: [1] 10.7% | [2] 1.95% | [3] 1.85% | [4] 19.2% | [5] 24.9% | [6] -4.4%

CSc1nc(N)c(NS(=O)(=O)c2ccc(NC(C)=O)cc2)c(=O)[nH]1
inactive: [1] 5.85% | [2] 1.8% | [3] 9.05% | [4] -12.7% | [5] 2.45% | [6] 15.4%

CCOC(=O)C1CC1c1c(C)c2cc3[nH]c(cc4nc(cc5nc(cc1[nH]2)C(C)=C5CCC(=O)OC)C(CCC(=O)OC)=C4C)c(C)c3C1CC1C(=O)OCC (configuration not stated)
inactive: [1] -7.25% | [2] 36.5% | [3] 29.5% | [4] -19.4% | [5] -6.15% | [6] 39.2%

CC(C)CCCC(C)C1CCC2C3CC=C4CC(O[N+](=O)[O-])CCC4(C)C3CCC12C (configuration not stated)
inactive: [1] -24.8% | [2] -6% | [3] -17.1% | [4] -13.8% | [5] -5.15% | [6] 17.9%
